{"source": "ChEMBL document CHEMBL3988442", "about": "“University of Dundee, Small-Polar-MMV Screening Library” (2021)"}
{"target": "AMP-activated protein kinase, AMPK (Homo sapiens) (UniProt P54646+O43741+P54619+Q9UGJ0+Q9Y478+Q13131+Q9UGI9)", "test": "AMP-dependent Kinase enzyme assay. An in vitro enzyme assay that detects ADP turnover that is directly proportional to AMPK activity. This uses naive AMPK that is activated during the assay with MK-8722", "assay_type": "functional", "parameters": "scale not given: direction of the effect not stated beside the values", "settings": "30 µM", "units": {"Percent Effect": "%"}}
{"smiles": "CC1(C)CN(c2cc(C3CC3)ncn2)C[C@]1(C)O", "Percent Effect": 30.7}
{"smiles": "CCc1nn(C)c(Cl)c1CN(CC)Cc1cnn(CC)c1", "Percent Effect": 1.72}
{"smiles": "Cn1c(N)nnc1SCc1c(F)cccc1Br", "Percent Effect": 4.93}
{"smiles": "Cn1cccc1CN(C(=O)Cc1cccs1)C1CC1", "Percent Effect": -4.04}
{"smiles": "CC(C)c1nc(CN(C)Cc2ncccc2C(=O)O)cs1", "Percent Effect": 4.59}
{"smiles": "CC(C)n1cc(CN(Cc2ccc(F)cc2)CC2CCCO2)cn1", "note": "(centres undefined)", "Percent Effect": 5.24}
{"smiles": "CCc1oc(C(=O)N[C@@H]2c3ccccc3C[C@@H]2O)cc1C", "Percent Effect": -3}
{"smiles": "Cc1cccc(C)c1Nc1noc2c1CN(C(=O)c1ccnn1C)CC2", "Percent Effect": 9.88}
{"smiles": "CCN(CC)C(=O)N1CCOCC1c1c(C)nn(C)c1C", "note": "(centres undefined)", "Percent Effect": 2.79}
{"smiles": "Cc1ccccc1S(=O)(=O)N[C@@H]1CC[C@@H](N2CCNC(=O)C2)[C@@H]1O", "Percent Effect": 5.3}
{"smiles": "O=C(NCc1nnc2n1CCC2)c1cccc(Br)c1", "Percent Effect": 3.99}
{"smiles": "CCc1ccc2nc(-c3cnn(C)c3)cc(C(=O)N3CCCC3)c2c1", "Percent Effect": 7.23}
{"smiles": "CN(C)S(=O)(=O)N1CCCC(c2nccnc2-c2cccc(Cl)c2)C1", "note": "(centres undefined)", "Percent Effect": 16}
{"smiles": "Cc1csc(N2CCN(Cc3ccccn3)CC2)n1", "Percent Effect": -1.61}
{"smiles": "Cc1cc(C(=O)N2CCN(c3ncc4c(n3)CCOC4)CC2)sc1C", "Percent Effect": 16.3}
{"smiles": "CCc1nc(C2CCCN2Cc2ncc(C)c(OC)c2C)no1", "note": "(centres undefined)", "Percent Effect": 0.391}
{"smiles": "COCCN(C)C[C@@H]1CN(c2cc(C)nc3ccccc23)C[C@@H]1CO", "Percent Effect": -6.62}
{"smiles": "Cc1cccc(C(C(=O)NC(C)(C)CN2CCCC2)N(C)C)c1", "note": "(centres undefined)", "Percent Effect": -15.9}
{"smiles": "NC(=O)CCn1ccc(NCc2cc(F)ccc2Br)n1", "Percent Effect": -0.0146}
{"smiles": "COc1ccc(Cl)cc1CN(CC(N)=O)C(C)C", "Percent Effect": -4.14}
{"smiles": "N#CC1(NC(=O)c2ccc(F)cc2OC(F)F)CCOCC1", "Percent Effect": 1.96}
{"smiles": "CSc1nccc(N2CCC3(CCCN(Cc4cccc(C)c4)C3)C2)n1", "note": "(centres undefined)", "Percent Effect": 5.62}
{"smiles": "CCC(=O)NC(C)c1ccccc1C", "note": "(centres undefined)", "Percent Effect": 14.9}
{"smiles": "O=C(CCn1ccnn1)N1CCCC(n2cncn2)C1", "note": "(centres undefined)", "Percent Effect": 14.6}
{"smiles": "O=C(Cn1cccn1)N1CCC(c2nnc(-c3ccsc3)o2)CC1", "Percent Effect": 14}
{"smiles": "CCOCc1ccc(NC(=O)N2CCOC3(CCC3)C2)cc1", "Percent Effect": -2.16}
{"smiles": "O=S(=O)(NCC1(c2cccs2)CCCC1)c1cccnc1", "Percent Effect": -4.96}
{"smiles": "Cc1cn[nH]c1C1COCCN1Cc1c[nH]cn1", "note": "(centres undefined)", "Percent Effect": 8.68}
{"smiles": "Cc1ccc(CCCC(=O)N2CC(=O)Nc3cccnc32)s1", "Percent Effect": 2.25}
{"smiles": "COc1cccc(F)c1CN1CCC(c2nc(C)cc(C)n2)C1", "note": "(centres undefined)", "Percent Effect": 1.72}
{"smiles": "O=C(C1CCCN(c2nc3ccccc3cc2CO)C1)N1CCCC1", "note": "(centres undefined)", "Percent Effect": 9.42}
{"smiles": "CN(C)c1cccc(C(=O)Nc2cnn(CC(N)=O)c2)c1", "Percent Effect": 3.58}
{"smiles": "Cc1cncc(C2CCN(Cc3ccncc3)CC2)n1", "Percent Effect": 7.85}
{"smiles": "COCCC1CCCCN1C(=O)c1coc(COc2ccccc2F)n1", "note": "(centres undefined)", "Percent Effect": 12.2}
{"smiles": "COCCNc1ccc(CC2CCCN(C3CCCC3)C2)nn1", "note": "(centres undefined)", "Percent Effect": 4.32}
{"smiles": "Cc1nc(N)nc(C)c1CC(=O)N1CCC2(CC1)OCCCC2O", "note": "(centres undefined)", "Percent Effect": 73.8}
{"smiles": "COc1nccc(N2CC[C@H](CO)[C@@H](O)C2)c1C#N", "Percent Effect": -6.05}
{"smiles": "COc1cc(C(=O)O)ccc1OCC(=O)NCCc1ccccc1", "Percent Effect": 2.55}
{"smiles": "CC(C)c1nn(C)cc1CNCc1cccc(N(C)C)c1", "Percent Effect": -15.4}
